Source: PubChem BioAssay AID995 (National Center for Advancing Translational Sciences (NCATS), 2007)
Screen size: about 72,000 compounds; about 710 (0.99%) were called active. Not shown: some 7% with an inconclusive outcome. The list comes from a sample in which actives are over-represented; it also holds similar structures and randomly drawn compounds. Where a call stands in place of a potency, no number is given. A number with no mark means an inactive call. Calls come from the whole dose curve; as a rule, active = well fitted inhibition curve with a large enough effect; inconclusive = small, poorly fitted or top-dose-only effect; inactive = no such curve, though single readings can be large or run the other way.

Experiment: qHTS Assay for Inhibitors of the ERK Signaling Pathway using a Homogeneous Screening Assay; note: nearly all actives have a fitted effect of over 55% in size
Details: HEK293-V1b, vasopressin-stimulated pERK AlphaScreen; series mostly up to 57.5 µM
Procedure, shortened: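 HEK293 cells stably expressing V1b receptor, seeded overnight in 1% FBS, were treated with compounds for 30 min at 37C, then stimulated 5 min with 25 nM vasopressin; phospho-ERK read by AlphaScreen SureFire after lysis.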
Potency is the fitted concentration of half-maximal effect.

Compound	Potency	activity, negative = inhibition
O=C(NCCCN1CCN(C2CCCCC2)CC1)Nc1ccccc1C(F)(F)F	inactive	–
C=CC(=O)c1ccc2ccccc2c1	10 µM (active)	–
Cc1ccc(S(=O)(=O)Nc2ccc3ncccc3c2)cc1	inactive	–
Cc1cc(/C=N/n2cnnc2)c(C)n1-c1ccc2ncccc2c1	15.8 µM (active)	–
COc1ccccc1-c1nnc(SCC(=O)N2CC(C)CC(C)C2)o1 (stereo unspecified)	inactive	–
Cc1ccc(S(=O)(=O)NC(=O)NN2C[C@H]3CCC[C@@H]3C2)cc1	inactive	–
O=C(O)c1c(Br)c(Br)c(Br)c(Br)c1C1c2ccc(O)cc2Oc2cc(O)ccc21	–	-24.2% [at 11.5 µM]
c1ccc(COc2nsnc2N2CCOCC2)cc1	25.1 µM (active)	–
Fc1cccc(/C=N\N=C/c2cccc(F)c2)c1	inactive	–
O=C(c1ccco1)N1CCN(C(=O)C2CC(c3ccc(F)cc3)=NO2)CC1 (stereo unspecified)	inactive	–
CCC[C@@H]1C[C@@]1(CCC)C(NS(=O)(=O)c1cccc2cccnc12)c1ccc(Cl)cc1 (stereo partly specified)	inactive	–
CN1CC(=O)N=C1N	inactive	–
CCC1=C(OC(=O)N(CC)CC)N2C(=O)OC(=NCC3CC3)[C@]2(C)[C@H]2C1=CC[C@H]1C(=O)N(CC(=O)OC)C(=O)[C@H]12	inactive	–
Cc1ccnc(N2CCC(C(=O)NC3CCCCCC3)CC2)n1	inactive	–
Cc1ccnc(-n2sc3ccccc3c2=O)n1	39.8 µM (active)	–
O=C(c1ccco1)N1CCC2(CC1)CN(c1ncccn1)C2	inactive	–
Oc1cc(O)c2c(c1)OC(c1ccc(O)c(O)c1)C(O)C2 (stereo unspecified)	inactive	–
c1nc(COc2nsnc2N2CCOCC2)cs1	inactive	–

Compound	Potency	activity, negative = inhibition
COC(=O)C1=C(C)NC(=O)NC1/C=C/c1ccccc1 (stereo unspecified)	inactive	–
COC(=O)[C@@H]1C[C@@]2(O)[C@H](O)[C@H](O)[C@H](O)C[C@H]2N1CC1CCCCC1	inactive	–
O=c1c(CCc2ccccc2)nc2cnc(N3CCNCC3)nc2n1Cc1cccs1	inactive	–
O=C(NC1CCCCC1)C1c2ccccc2C(=O)N1Cc1ccco1 (stereo unspecified)	inactive	–
O=C(O)CS(=O)c1ccc2c3c(cccc13)C(=O)c1ccccc1-2 (stereo unspecified)	–	22.7% [at 11.5 µM]
C/C=C(/C)C(=O)OC1Cc2c(ccc3ccc(=O)oc23)OC1(C)C (stereo unspecified)	inactive	–
CCC[C@@H]1C[C@@]1(CCC)C(NC(=O)c1ccc(-c2ccccc2)cc1)c1cccc(Cl)c1 (stereo partly specified)	inactive	–
O=C(c1ccco1)N1CCN(c2cccc(Cl)c2)CC1	inactive	–
Nc1nc2[nH]c(=O)c(=O)[nH]c2c(=O)[nH]1	inactive	–
COc1ccccc1NC(=O)C1=C(C)NC2=C(C(=O)CCC2)C1c1ccc(C)o1 (stereo unspecified)	inactive	–
N#CC1=C(N)OC2=C(C(=O)CCC2)C1C1CC=CCC1 (stereo unspecified)	inactive	–
Cc1c(C)c2c(c(C)c1O)CC[C@@](C)(CN1CCN(c3cc(N4CCCC4)nc(N4CCCC4)n3)CC1)O2	inactive	–
CC(C)=CCC/C(C)=C/CC/C(C)=C/CC/C(C)=C/CO	inactive	–
O=C(CCc1ccccc1)Nc1cccc(-c2nnc(-c3ccco3)o2)c1	25.1 µM (active)	–
CC1(C)OC2CC3C4CCC5=CC(=O)CCC5(C)C4(F)C(O)CC3(C)[C@]2(C(=O)CCl)O1 (stereo partly specified)	inactive	–
CC(C)NC[C@H](O)c1ccc2ccccc2c1	inactive	–
CC(=O)OCC(=O)C1CCC2C3CCC4=CC(=O)CC[C@@]4(C)C3CC[C@]12C (stereo partly specified)	inactive	–
COc1ccccc1-c1nnc(SCC(=O)Nc2cc(C)on2)o1	inactive	–
